Experimental data: PubChem BioAssay (NCI)
The panel holds about 83,000 compounds, 20% with a hit somewhere; the sample as a whole holds those more often.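 Compound tested at a single concentration for 48 hours in 96-well plates; a percent growth value below 10 was scored as active.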 The source made the active and inactive calls.

Assays:
Assay in all cases: NCI-60 one-dose screen, 48 h (100 = growth as untreated, 0 = no growth, -100 = all killed)
Settings in all cases: 10 µM unless noted
SR leukemia = tested on: SR leukemia
RPMI-8226 leukemia = tested on: RPMI-8226 leukemia
OVCAR-8 ovarian = tested on: OVCAR-8 ovarian
OVCAR-5 ovarian = tested on: OVCAR-5 ovarian
OVCAR-4 ovarian = tested on: OVCAR-4 ovarian
SK-OV-3 ovarian = tested on: SK-OV-3 ovarian
IGROV1 ovarian = tested on: IGROV1 ovarian
OVCAR-3 ovarian = tested on: OVCAR-3 ovarian
HS 578T breast = tested on: HS 578T breast
NCI/ADR-RES ovarian = tested on: NCI/ADR-RES ovarian

Measured: growth

O=C1c2cccc(NCCN=Cc3cc(O)ccc3O)c2C(=O)c2c(NCCN=Cc3cc(O)ccc3O)cccc21
inactive: SR leukemia 40.4% | SK-OV-3 ovarian 73.4% | NCI/ADR-RES ovarian 42.9%
active: RPMI-8226 leukemia -60.1% | OVCAR-8 ovarian 7.56% | OVCAR-5 ovarian -28.1% | OVCAR-4 ovarian -47% | IGROV1 ovarian -6.03% | OVCAR-3 ovarian -48.8% | HS 578T breast -37.6%

CN1CCN(C(=O)OCc2ccc3c(Cl)cc(Cl)c(O)c3n2)CC1
inactive: SR leukemia 14% | RPMI-8226 leukemia 42% | OVCAR-8 ovarian 45.1% | OVCAR-5 ovarian 106% | OVCAR-4 ovarian 46.8% | SK-OV-3 ovarian 88.7% | IGROV1 ovarian 56.6% | OVCAR-3 ovarian 50.9% | HS 578T breast 80.2% | NCI/ADR-RES ovarian 15%

C#Cc1cccc(Nc2ncnc3ccc(-c4cnc(N)nc4)cc23)c1
active: SK-OV-3 ovarian -2.3% | IGROV1 ovarian -26.3% | HS 578T breast -7.24%
inactive: SR leukemia 40.6% | RPMI-8226 leukemia 22.8% | OVCAR-8 ovarian 49.6% | OVCAR-5 ovarian 23.1% | OVCAR-4 ovarian 46.1% | OVCAR-3 ovarian 24.1% | NCI/ADR-RES ovarian 49.8%

N#C/C(=C/c1ccc([N+](=O)[O-])cc1)n1nnc2cc(F)c(F)cc21
inactive: OVCAR-8 ovarian 37.5% | OVCAR-5 ovarian 108% | OVCAR-4 ovarian 86.5% | SK-OV-3 ovarian 116% | IGROV1 ovarian 73.6% | OVCAR-3 ovarian 30.6% | HS 578T breast 80.6% | NCI/ADR-RES ovarian 76.2%
active: SR leukemia 2.33% | RPMI-8226 leukemia -18.7%

N#CC1=C(N)Oc2c(sc3c(F)cccc23)C1c1ccc(F)cc1 (stereo not given)
inactive: SR leukemia 30.6% | RPMI-8226 leukemia 18.1% | OVCAR-8 ovarian 21.4% | OVCAR-5 ovarian 61.5% | OVCAR-4 ovarian 60.8% | SK-OV-3 ovarian 31.8% | IGROV1 ovarian 33.9% | OVCAR-3 ovarian 10.9% | HS 578T breast 24.6%
active: NCI/ADR-RES ovarian 4.36%

CCn1cc(C(=O)N/N=C/c2cccs2)c(=O)c2cc(F)c(N3CCNC(C)C3)c(F)c21 (stereo not given)
inactive: OVCAR-8 ovarian 43.8% | OVCAR-5 ovarian 67.2% | OVCAR-4 ovarian 76.2% | SK-OV-3 ovarian 90.3% | IGROV1 ovarian 67% | OVCAR-3 ovarian 68.7% | HS 578T breast 86% | NCI/ADR-RES ovarian 67.9%
active: SR leukemia -4.21% | RPMI-8226 leukemia -36.6%

Nc1c(C(=O)Nc2ccncc2)sc2nc3c(cc12)CCCCCC3
inactive: SR leukemia 20.8% | RPMI-8226 leukemia 64.9% | OVCAR-8 ovarian 86.7% | OVCAR-5 ovarian 90.7% | OVCAR-4 ovarian 86.9% | SK-OV-3 ovarian 79.6% | IGROV1 ovarian 103% | OVCAR-3 ovarian 104% | HS 578T breast 83.2% | NCI/ADR-RES ovarian 89%

N#Cc1c(-c2ccc(Cl)cc2)nc(SCC(=O)NC2=NN=C(c3ccccc3)CS2)[nH]c1=O
inactive: SR leukemia 42.7% | RPMI-8226 leukemia 73.5% | OVCAR-8 ovarian 101% | OVCAR-5 ovarian 112% | OVCAR-4 ovarian 83.4% | SK-OV-3 ovarian 47.5% | IGROV1 ovarian 90.4% | OVCAR-3 ovarian 83.7% | HS 578T breast 93.7% | NCI/ADR-RES ovarian 86.7%

CCOC(=O)c1cc(-c2ccc([N+](=O)[O-])cc2)n(-c2ccc(C(=O)O)c(O)c2)c1C
inactive: SR leukemia 67.1% | OVCAR-8 ovarian 38.6% | OVCAR-5 ovarian 114% | OVCAR-4 ovarian 52% | SK-OV-3 ovarian 95.6% | OVCAR-3 ovarian 79.6% | HS 578T breast 67.8% | NCI/ADR-RES ovarian 57.5%
active: RPMI-8226 leukemia -3.07% | IGROV1 ovarian -11.3%

COc1ccc2c(O)c(/C=C3\N=Nc4ccccc43)oc2c1C[C@@H]1CCNC[C@H]1F
active: SR leukemia -38.5% | OVCAR-8 ovarian 0.196%
inactive: RPMI-8226 leukemia 91.9% | OVCAR-5 ovarian 67.8% | OVCAR-4 ovarian 64.9% | SK-OV-3 ovarian 90.5% | IGROV1 ovarian 76.4% | OVCAR-3 ovarian 94% | HS 578T breast 60.3% | NCI/ADR-RES ovarian 72.1%

N#Cc1nn(-c2cc(=O)[nH]c3ccc(Cl)cc23)c(N)c1C#N
active: SR leukemia 0.706% | RPMI-8226 leukemia -24.6%
inactive: OVCAR-8 ovarian 95.8% | OVCAR-5 ovarian 105% | OVCAR-4 ovarian 91.5% | SK-OV-3 ovarian 74.6% | IGROV1 ovarian 102% | OVCAR-3 ovarian 108% | HS 578T breast 103% | NCI/ADR-RES ovarian 98.5%

COc1cc(-c2nc(SCC(C)C)nc(Nc3cccc4ccccc34)c2C#N)cc(OC)c1OC
inactive: SR leukemia 40.7% | RPMI-8226 leukemia 91.2% | OVCAR-8 ovarian 92.1% | OVCAR-5 ovarian 109% | OVCAR-4 ovarian 87.6% | SK-OV-3 ovarian 110% | IGROV1 ovarian 106% | OVCAR-3 ovarian 117% | HS 578T breast 106% | NCI/ADR-RES ovarian 98.8%

CN(C)c1ccc(/C=C/C(=O)c2ccc(-n3cc(CN4CCN(c5cc6c(cc5F)c(=O)c(C(=O)O)cn6C5CC5)CC4)nn3)cc2)cc1
inactive: OVCAR-8 ovarian 23.3% | OVCAR-5 ovarian 84.2% | OVCAR-4 ovarian 93.1% | SK-OV-3 ovarian 71.6% | IGROV1 ovarian 39.6% | OVCAR-3 ovarian 46.6% | HS 578T breast 57.4% | NCI/ADR-RES ovarian 92.1%
active: SR leukemia 7.11% | RPMI-8226 leukemia -24.6%

CCOC(=O)C1=NN(c2ccccc2)C(=O)/C1=C\N1C(=O)CC(=O)NC1=S
inactive: SR leukemia 92.6% | RPMI-8226 leukemia 93.1% | OVCAR-8 ovarian 100% | OVCAR-5 ovarian 104% | OVCAR-4 ovarian 52.7% | SK-OV-3 ovarian 97.5% | IGROV1 ovarian 106% | OVCAR-3 ovarian 101% | HS 578T breast 102% | NCI/ADR-RES ovarian 95.9%

COc1ccc(-c2csc(N(C(=O)N3CCN(c4cc5c(cc4F)c(=O)c(C(=O)O)cn5C4CC4)CC3)c3ccccc3)n2)cc1
active: OVCAR-3 ovarian 8.09%
inactive: SR leukemia 10.4% | RPMI-8226 leukemia 16% | OVCAR-8 ovarian 15.5% | OVCAR-5 ovarian 12.8% | OVCAR-4 ovarian 33.3% | SK-OV-3 ovarian 21.8% | IGROV1 ovarian 17.1% | HS 578T breast 40.3% | NCI/ADR-RES ovarian 11.8%

Cn1c(O)c(C=NCCN=Cc2c(O)n(C)c(=O)n(C)c2=O)c(=O)n(C)c1=O
active: SR leukemia -21.9%
inactive: RPMI-8226 leukemia 80.6% | OVCAR-8 ovarian 103% | OVCAR-5 ovarian 83.7% | OVCAR-4 ovarian 112% | SK-OV-3 ovarian 107% | IGROV1 ovarian 106% | OVCAR-3 ovarian 102% | HS 578T breast 112% | NCI/ADR-RES ovarian 104%

Cc1cc(=O)[nH]c2c(C#N)cnn12
inactive: SR leukemia 112% | RPMI-8226 leukemia 101% | OVCAR-8 ovarian 98.7% | OVCAR-5 ovarian 97.7% | OVCAR-4 ovarian 111% | SK-OV-3 ovarian 106% | IGROV1 ovarian 97.2% | OVCAR-3 ovarian 101% | HS 578T breast 92.6% | NCI/ADR-RES ovarian 102%

O=C(NCCCCNC(=O)OCc1ccc2c(Cl)cc(Cl)c(O)c2n1)OCc1ccc2c(Cl)cc(Cl)c(O)c2n1
inactive: SR leukemia 17% | RPMI-8226 leukemia 25% | OVCAR-8 ovarian 11.2% | OVCAR-5 ovarian 38.6% | OVCAR-4 ovarian 38.9% | SK-OV-3 ovarian 30.5% | IGROV1 ovarian 11.1% | HS 578T breast 21.9%
active: OVCAR-3 ovarian -40.3% | NCI/ADR-RES ovarian 3.44%

CCNc1nc(-c2ccc(Cl)c(OC)c2)c(-c2ccnc(NCCCNS(=O)(=O)c3ccc(Cl)cc3)n2)s1
inactive: SR leukemia 43.4% | RPMI-8226 leukemia 45.9% | OVCAR-8 ovarian 51% | OVCAR-5 ovarian 87.6% | OVCAR-4 ovarian 83% | SK-OV-3 ovarian 42.1% | IGROV1 ovarian 56.1% | OVCAR-3 ovarian 81.2% | HS 578T breast 64.3% | NCI/ADR-RES ovarian 77.6%

COc1cc(-c2nc3cc(Cl)c(Cl)cc3[nH]2)ccc1OCC(=O)N=Nc1c(O)[nH]c2ccc([N+](=O)[O-])cc12
inactive: SR leukemia 23.9% | RPMI-8226 leukemia 101% | OVCAR-8 ovarian 69.3% | OVCAR-5 ovarian 105% | OVCAR-4 ovarian 71.7% | SK-OV-3 ovarian 77% | IGROV1 ovarian 87.1% | OVCAR-3 ovarian 36.1% | HS 578T breast 68.2% | NCI/ADR-RES ovarian 109%

COc1ccc(/C(C)=C(/c2ccc(OCCCN(C)C)cc2)c2ccc(OC(=O)Cc3ccccc3)cc2)cc1
active: SR leukemia -0.597%
inactive: RPMI-8226 leukemia 48.1% | OVCAR-8 ovarian 87.6% | OVCAR-5 ovarian 85.2% | OVCAR-4 ovarian 87.9% | SK-OV-3 ovarian 73.4% | IGROV1 ovarian 95% | OVCAR-3 ovarian 81.2% | HS 578T breast 56.5% | NCI/ADR-RES ovarian 85.1%

O=C1Nc2ccc(I)cc2C1=O
inactive: SR leukemia 100% | RPMI-8226 leukemia 144% | OVCAR-8 ovarian 90.7% | OVCAR-5 ovarian 98.6% | OVCAR-4 ovarian 101% | SK-OV-3 ovarian 108% | IGROV1 ovarian 46.6% | OVCAR-3 ovarian 74.7% | HS 578T breast 97.8% | NCI/ADR-RES ovarian 97.2%

CCN1CCN(c2cc(C(=O)Nc3nc(-c4cc(OC)c(OC)c(OC)c4)cs3)cc(C(F)(F)F)c2)CC1
inactive: RPMI-8226 leukemia 56.9% | OVCAR-8 ovarian 65.1% | OVCAR-5 ovarian 74.6% | OVCAR-4 ovarian 68.9% | SK-OV-3 ovarian 90.5% | IGROV1 ovarian 41.5% | OVCAR-3 ovarian 81.3% | HS 578T breast 68.1% | NCI/ADR-RES ovarian 55.8%
active: SR leukemia 9.19%

CN(C)Cc1ccc(NC(=O)c2cncc(C#Cc3cnc(N)c4ncccc34)c2)cc1F
active: SR leukemia 2.94% | OVCAR-8 ovarian -18% | OVCAR-4 ovarian -71.3%
inactive: RPMI-8226 leukemia 35.6% | OVCAR-5 ovarian 123% | SK-OV-3 ovarian 112% | IGROV1 ovarian 100% | OVCAR-3 ovarian 87.9% | HS 578T breast 87.3% | NCI/ADR-RES ovarian 56.9%

O=C1/C(=C/c2ccc(Cl)cc2)COc2ccc(O)cc21
active: SR leukemia 5.45% | RPMI-8226 leukemia -31.8%
inactive: OVCAR-8 ovarian 77.8% | OVCAR-5 ovarian 88.7% | OVCAR-4 ovarian 84% | SK-OV-3 ovarian 132% | IGROV1 ovarian 78.6% | OVCAR-3 ovarian 75.5% | HS 578T breast 83.1% | NCI/ADR-RES ovarian 88.7%

Cc1noc(C)c1C(=O)OCc1coc2ccccc2c1=O
inactive: SR leukemia 45.3% | RPMI-8226 leukemia 30.1% | OVCAR-8 ovarian 91.8% | OVCAR-5 ovarian 71.6% | OVCAR-4 ovarian 62.8% | SK-OV-3 ovarian 109% | IGROV1 ovarian 82.6% | OVCAR-3 ovarian 44.9% | HS 578T breast 78.3% | NCI/ADR-RES ovarian 90.7%
